Laboratory results published in PubChem BioAssay AID1159580 (chemical genetic matrix, 2015).
Where “and” joins values, the source holds several entries; their conditions need not be identical. Identical values can stand only once. The whole screen tested about 5,500 compounds, of which about 2,000 (36%) were called active. Not shown: some 18% with an inconclusive outcome. Rule as the data show it: active = normalized growth mostly below about 0.91 (no sharp cut-off); inconclusive = no clear call, values can overlap the other calls; inactive = mostly above about 0.92. Some of the results follow.

Assay: chemical genetic growth profiling, strain panel (AID 1159580);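 also: tested at 20 µM; growth read once vehicle control cultures reached saturation at 30 °C; 1 = growth at the plate median or of vehicle wells; lower values mean less growth of the strain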
Settings: S. cerevisiae deletion strains, growth OD

Measured: normalized growth

O=C1C=CC(=O)c2c(O)cccc21
inactive: locus YAL021C, strain ccr4, active compounds read low 1.01 | locus YAL026C, strain drs2, active compounds read low 0.951 | locus YAL030W, strain snc1, active compounds read low 0.965 | locus YBL061C, strain skt5, active compounds read low 0.976 | locus YBR009C, strain hhf1, active compounds read low 0.966 | locus YBR021W, strain FUR4, active compounds read low 1.09 | locus YBR023C, strain chs3, active compounds read low 0.973 | locus YBR171W, strain sec66, active compounds read low 1 | locus YBR229C, strain ROT2, active compounds read low 0.955 | locus YBR279W, strain paf1, active compounds read low 0.974 | locus YCL011C, strain gbp2, active compounds read low 0.978 | locus YCL016C, strain dcc1, active compounds read low 0.975 | locus YCL029C, strain bik1, active compounds read low 0.983 | locus YCL069W, strain vba3, active compounds read low 0.971 | locus YCR088W, strain abp1, active compounds read low 0.981 | locus YDL005C, strain med2, active compounds read low 1 | locus YDL035C, strain GPR1, active compounds read low 0.993 | locus YDL040C, strain nat1, active compounds read low 1 | locus YDL074C, strain BRE1, active compounds read low 1.02 | locus YDL101C, strain DUN1, active compounds read low 0.966 | locus YDL134C, strain PPH21, active compounds read low 0.967 | locus YDL185W, strain tfp1, active compounds read low 0.961 | locus YDL192W, strain arf1, active compounds read low 0.972 | locus YDR001C, strain nth1, active compounds read low 0.991 | locus YDR069C, strain doa4, active compounds read low 0.956 | locus YDR101C, strain arx1, active compounds read low 1.03 | locus YDR162C, strain NBP2, active compounds read low 0.912 | locus YDR195W, strain ref2 1.03 | locus YDR297W, strain sur2, active compounds read low 1.01 | locus YDR318W, strain mcm21, active compounds read low 0.962 | locus YDR335W, strain msn5, active compounds read low 0.975 | locus YDR388W, active compounds read low 0.99 | locus YDR502C, strain sam2, active compounds read low 1.01 | locus YEL003W, strain gim4, active compounds read low 0.969 | locus YEL037C, strain rad23, active compounds read low 0.973 | locus YEL061C, strain CIN8 (second series), active compounds read low 0.983 | locus YEL061C, strain CIN8, active compounds read low 0.982 | locus YER015W, strain faa2, active compounds read low 0.956 | locus YER016W, strain bim1, active compounds read low 1.02 | locus YER110C, active compounds read low 0.972 | locus YER155C, strain BEM2, active compounds read low 1 | locus YER167W, strain BCK2, active compounds read low 0.984 | locus YFR010W, strain ubp6, active compounds read low 0.907 | locus YGL078C, strain dbp3, active compounds read low 1.04 | locus YGL086W, strain mad1, active compounds read low 1.02 | locus YGL167C, strain pmr1, active compounds read low 0.961 | locus YGL173C, strain kem1, active compounds read low 0.938 | locus YGL227W, strain vid30, active compounds read low 1.04 | locus YGL248W, strain PDE1, active compounds read low 0.955 | locus YGL253W, strain hxk2, active compounds read low 0.979 | locus YGR078C, strain PAC10, active compounds read low 0.958 | locus YGR135W, strain pre9, active compounds read low 0.966 | locus YGR229C, strain SMI1, active compounds read low 0.97 | locus YGR252W, strain gcn5, active compounds read low 1.03 | locus YHR013C, strain ard1, active compounds read low 0.894 | locus YHR027C, strain rpn1, active compounds read low 0.954 | locus YHR030C, strain SLT2, active compounds read low 0.993 and 0.875 | locus YHR079C, strain IRE1 (second series), active compounds read low 0.997 | locus YHR079C, strain IRE1, active compounds read low 0.972 | locus YHR094C, strain hxt1, active compounds read low 1 | locus YHR129C, strain ARP1, active compounds read low 0.991 | locus YHR142W, strain chs7, active compounds read low 0.992 | locus YHR200W, strain rpn10, active compounds read low 0.963 | locus YIL066C, strain RNR3, active compounds read low 0.965 | locus YIL073C, strain SPO22, active compounds read low 0.933 | locus YIL125W, strain kgd1, active compounds read low 0.997 | locus YIR030C, strain dcg1, active compounds read low 1 | locus YJL092W, strain hpr5, active compounds read low 0.987 | locus YJL095W, strain BCK1 (second series), active compounds read low 0.946 | locus YJL095W, strain BCK1, active compounds read low 0.903 and 0.941 | locus YJL115W, strain asf1, active compounds read low 0.969 | locus YJL129C, strain trk1, active compounds read low 1.02 | locus YJL134W, strain LCB3, active compounds read low 0.984 | locus YJL154C, strain vps35, active compounds read low 0.974 | locus YJL164C, strain tpk1, active compounds read low 0.953 | locus YJL166W, strain qcr8, active compounds read low 0.935 | locus YJL168C, strain set2, active compounds read low 0.988 | locus YJL187C, strain SWE1 (second series), active compounds read low 0.964 | locus YJL187C, strain SWE1, active compounds read low 0.987
active: locus YBR231C, strain swc5, active compounds read low 0.876 | locus YDR137W, strain rgp1, active compounds read low 0.708 | locus YDR159W, strain sac3, active compounds read low 0.838 | locus YDR334W, strain swr1, active compounds read low 0.879 | locus YDR392W, strain spt3, active compounds read low 0.596 | locus YER111C, strain swi4, active compounds read low 1.13 [resistant] | locus YER155C, strain BEM2 (second series), active compounds read low 0.766 | locus YGL240W, strain doc1, active compounds read low 0.817
